Reference: PubChem BioAssay
Calls of active or inactive are those of the source.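 Rule for the calls, unless noted: active = inhibition of the reporter signal at or above 50%; inactive = inhibition below 50%.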

Legend:
[1] = inhibitors of TNFa-induced NFkB p65 translocation, primary screen, imaging, HUVEC, MLSMR starter and 10KST1 sets (AID 438;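 active = inhibition above 20% together with a positive visual image hit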;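 note: compound added about 3h40 before a 20 min TNFalpha stimulation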;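 for inhibition: signal is the nuclear over cytoplasmic p65 intensity ratio per well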); conditions: HUVEC TNFa-induced p65 nuclear translocation; cell count: measured here: nuclei count (cytotoxicity indicator), at 2.08 µM; inhibition: at 2 µM, stronger effect = higher value, 0% TNFa-plus-vehicle, 100% no-TNFa wells
[2] = inhibitors of mutant huntingtin aggregation, primary screen, imaging, exon1htt(103Q)mCFP cells, high-content imaging (AID 483;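 active = visual image review flags a hit and inhibition of aggregation exceeds 20%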;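 note: compound exposure lasted 3 days before fixation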;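 for nuclei count: percent of the per-plate median nuclei count of sample wells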); conditions: exon1htt(103Q)mCFP cell line, aggregate imaging, at 2 µM; inhibition of aggregation: stronger effect = higher value; nuclei count: measured here: cell count, toxicity
[3] = inhibitors of E-selectin induction by TNFa, primary screen, imaging, HUVEC, immunofluorescence, MLSMR starter and 10KST1 sets (AID 487;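 active = visually confirmed hit in the image check and inhibition above 20%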;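 for inhibition: signal is fraction of cell area covered by stained E-selectin grains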;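 for nuclei count: 100% = median nuclei count of all wells on the same plate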); conditions: HUVEC TNFalpha-induced E-selectin immunofluorescence imaging, at 2 µM; inhibition: stronger effect = higher value; nuclei count: measured here: cell number, toxicity
[4] = molecular target: Voltage-gated potassium channel subunit beta-2 (Rattus norvegicus) (UniProt P62483); assay: KvBeta enzyme negative modulators, primary screen, biochemical, NADPH fluorescence (AID 622;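 active = fluorescence slope higher than the sample average by over 3 SD, cut at about -0.22 in these data, passing the limit was not always enough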;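 note: slope of raw intensity against log time taken from 70 to 1610 s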); conditions: recombinant KvBeta, 4-cyanobenzaldehyde reduction, at 10 µM, stronger effect = higher value
[5] = molecular target: Voltage-gated potassium channel subunit beta-2 (Rattus norvegicus) (UniProt P62483); assay: KvBeta positive modulators, primary screen, biochemical, NADPH fluorescence (AID 623;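 active = NADPH fluorescence slope more negative than the mean of all samples by about 3 SD, 99.7% confidence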;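 note: fluorescence intensity change per second fitted from 20 to 320 s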); conditions: Recombinant KvBeta, NADPH fluorescence decrease slope, 10 min; at 10 µM; stronger effect = lower value
[6] = molecular target: Alpha-2C adrenergic receptor (Homo sapiens) (UniProt P18825); assay: modulators of alpha2C/GIRK thallium flux, primary screen, cell-based, HEK293 alpha2C/GIRK1/2 (AID 624;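 active = fluorescence slope after compound addition differing from the mean of all screened samples at 99.7% confidence, in either direction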;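 note: slope of fluorescence ratio to pre-addition baseline per second over 15 to 24 s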); conditions: thallium flux BTC fluorescence, at 10 µM, actives lie on both sides
[7] = inhibitors of Sendai virus-induced IRF3 signaling, primary screen, TLR/RLR signaling modifier project, cell-based, Sendai virus stimulus, luciferase, 10K MLSCN set (AID 602276;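 active = inhibition at or above 50% at 10 µM; inactive = inhibition below 50%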;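 note: firefly luciferase from ISG56 promoter only with Renilla not read in this screen; 0% = Sendai virus plus DMSO and 100% = medium plus DMSO without virus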); conditions: HEK293 RL24 IRF3 luciferase reporter, at 10 µM, stronger effect = higher value
[8] = inhibitors of poly I:C-induced TLR3 signaling, primary screen, cell-based, poly I:C stimulus, luciferase, 10K MLSCN set (AID 602277); conditions: HEK293-TLR3 RL24 IRF3 luciferase reporter, at 10 µM, stronger effect = higher value

Sequence of Voltage-gated potassium channel subunit beta-2 (Rattus norvegicus) (P62483 whole entry, looked up): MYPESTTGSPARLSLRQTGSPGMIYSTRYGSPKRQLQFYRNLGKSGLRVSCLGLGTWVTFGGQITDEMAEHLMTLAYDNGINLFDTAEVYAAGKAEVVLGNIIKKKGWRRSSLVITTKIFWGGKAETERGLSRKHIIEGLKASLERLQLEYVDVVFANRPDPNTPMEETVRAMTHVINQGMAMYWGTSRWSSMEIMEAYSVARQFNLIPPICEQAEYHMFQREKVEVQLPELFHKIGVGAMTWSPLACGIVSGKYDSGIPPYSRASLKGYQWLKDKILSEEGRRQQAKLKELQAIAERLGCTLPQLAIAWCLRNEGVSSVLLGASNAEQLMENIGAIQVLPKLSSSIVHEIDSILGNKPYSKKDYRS
Sequence of Alpha-2C adrenergic receptor (Homo sapiens) (P18825 whole entry, looked up): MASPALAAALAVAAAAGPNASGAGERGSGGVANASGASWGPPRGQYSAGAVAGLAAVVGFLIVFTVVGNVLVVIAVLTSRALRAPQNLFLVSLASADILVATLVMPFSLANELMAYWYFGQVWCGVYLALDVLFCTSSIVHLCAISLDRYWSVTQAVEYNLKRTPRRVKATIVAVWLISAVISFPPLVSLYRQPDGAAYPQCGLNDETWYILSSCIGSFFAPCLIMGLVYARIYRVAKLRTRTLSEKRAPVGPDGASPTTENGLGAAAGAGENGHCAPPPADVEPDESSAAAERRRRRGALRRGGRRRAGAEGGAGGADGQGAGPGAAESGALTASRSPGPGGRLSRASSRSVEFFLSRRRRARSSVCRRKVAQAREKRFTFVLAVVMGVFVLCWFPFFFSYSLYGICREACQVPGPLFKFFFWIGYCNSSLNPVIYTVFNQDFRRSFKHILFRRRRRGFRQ

SMILES	cell count [1]	inhibition [1]	inhibition of aggregation [2]	nuclei count [2] [%]	inhibition [3]	nuclei count [3] [%]	fluorescence slope [4]	NADPH fluorescence slope [5]	slope [6]	inhibition [7]	inhibition [8]
Cc1ccc(S(=O)(=O)C2(C(=O)Nc3cccnc3)CC2)cc1	579	8.8% (inactive)	14.7% (inactive)	93.3	-126% (inactive)	98.8	-0.573 (inactive)	-2.5e-05 (inactive)	0.00528 (inactive)	9.66% (inactive)	28.7% (inactive)
Cc1cc(C(F)F)n2nc(C(=O)Nc3ccc(S(=O)(=O)N4CCCCCC4)cc3)nc2n1	602	-6.2% (inactive)	9.9% (inactive)	85.5	-59.4% (inactive)	96.2	-0.566 (inactive)	2.4e-05 (inactive)	0.00419 (inactive)	17.7% (inactive)	22.1% (inactive)
CCOC(=O)c1ccc(NS(=O)C23CC4CC(CC(C4)C2)C3)cc1 (stereo not drawn)	406	-1.1% (inactive)	-7.1% (inactive)	111	-53.8% (inactive)	134	-0.458 (inactive)	-9e-06 (inactive)	0.00476 (inactive)	-1.97% (inactive)	6.33% (inactive)
O=C(NCc1ccc2c(c1)OCO2)c1ccc(NS(=O)(=O)c2ccc3c(c2)OCCO3)cc1	499	-22.3% (inactive)	20.4% (inactive)	104	-0.9% (inactive)	128	-0.615 (inactive)	-2.7e-05 (inactive)	0.00624 (inactive)	10.8% (inactive)	17.5% (inactive)
O=C(COC(=O)CCc1c[nH]c2ccccc12)NC1CCS(=O)(=O)C1 (stereo not drawn)	473	4.7% (inactive)	-7.7% (inactive)	101	-70.8% (inactive)	113	-0.57 (inactive)	-1.6e-05 (inactive)	0.00772 (inactive)	4.42% (inactive)	-2.03% (inactive)
O=C(Oc1ccc(Cl)cc1N1C(=O)CCC1=O)c1ccco1	331	-4.2% (inactive)	-31.4% (inactive)	114	-182% (inactive)	134	-0.463 (inactive)	-1.4e-05 (inactive)	0.00607 (inactive)	7.34% (inactive)	31.5% (inactive)
CC(C)(C#N)Nn1cnnc1	609	5.3% (inactive)	13.2% (inactive)	109	-1.2% (inactive)	110	-0.237 (inactive)	-1.3e-05 (inactive)	0.00429 (inactive)	11.7% (inactive)	21.2% (inactive)
COc1ccc(S(=O)(=O)N2CCCC2C(=O)Nc2ccc(O)cc2)cc1 (stereo not drawn)	601	7.1% (inactive)	-21.9% (inactive)	110	-23.4% (inactive)	111	-0.535 (inactive)	-2e-05 (inactive)	0.00566 (inactive)	1.14% (inactive)	12.2% (inactive)
CCc1nnc(NC(=O)CSc2nnc(-c3ccoc3C)n2CC(C)C)s1	714	3.2% (inactive)	-3.8% (inactive)	110	15.4% (inactive)	91	-0.367 (inactive)	4.9e-06 (inactive)	0.0051 (inactive)	16.7% (inactive)	15.3% (inactive)
CCCCN(C)Cc1c(O)ccc2c(-c3ccccc3)cc(=O)oc12	303	0.3% (inactive)	5% (inactive)	103	-26.5% (inactive)	96.4	-0.158 (active)	-2.3e-05 (inactive)	0.00475 (inactive)	-3.57% (inactive)	28.4% (inactive)
O=C(Nc1ccc2c(c1)C(=O)N(C1CCCCC1)C2=O)C1CCCO1 (stereo not drawn)	269	-11.7% (inactive)	9% (inactive)	71.5	47.7% (inactive)	43.2	-0.0454 (active)	6.1e-06 (inactive)	0.00452 (inactive)	-7.34% (inactive)	-20.5% (inactive)
O=C1c2ccccc2C(=O)N1CCN1CCCCC1	528	0.3% (inactive)	-9.5% (inactive)	113	-58.5% (inactive)	117	-0.327 (inactive)	-5e-05 (inactive)	0.00644 (inactive)	-8.79% (inactive)	-2.11% (inactive)
CCc1ccc(NC(=O)CS(=O)CC(=O)NC(C)CCc2ccco2)cc1 (stereo not drawn)	388	0.6% (inactive)	18.9% (inactive)	94.8	-203% (inactive)	116	-0.484 (inactive)	-1.8e-05 (inactive)	0.00694 (inactive)	5.19% (inactive)	13.9% (inactive)
O=C(OCc1nnc(-c2ccccc2)o1)c1ccc2ccccc2n1	457	-3.1% (inactive)	-11.6% (inactive)	95.8	-165% (inactive)	106	-0.565 (inactive)	7e-05 (inactive)	0.00433 (inactive)	-29.8% (inactive)	-34.4% (inactive)
CCCNC(=O)C1CCN(S(=O)(=O)c2ccc3nc4c(c(C(=O)O)c3c2)CCCCC4)CC1	637	1.3% (inactive)	-1.8% (inactive)	119	-26.6% (inactive)	118	-0.531 (inactive)	2e-05 (inactive)	0.00704 (inactive)	8.11% (inactive)	12.8% (inactive)
O=C1NC(c2ccccc2)(C(F)(F)F)SC2=CCCCCN12 (stereo not drawn)	415	12.1% (inactive)	2% (inactive)	98.6	-14% (inactive)	111	-0.545 (inactive)	5e-05 (inactive)	0.00583 (inactive)	-3.83% (inactive)	7.38% (inactive)
COc1ccc(C2=CC(=O)OC3(CCCCC3)O2)cc1	390	-5.3% (inactive)	-4.6% (inactive)	99.3	-152% (inactive)	115	-0.475 (inactive)	-8.9e-05 (inactive)	0.0046 (inactive)	13% (inactive)	22.7% (inactive)
O=C1c2ccccc2C(Nc2ccc3c(c2)OCCO3)N1Cc1ccco1 (stereo not drawn)	548	-2% (inactive)	17.5% (inactive)	102	-106% (inactive)	132	-0.589 (inactive)	-2.3e-05 (inactive)	0.00424 (inactive)	12.3% (inactive)	7.32% (inactive)
COc1ccc(-c2nnc3sc(C(C)N4C(=O)c5ccccc5C4=O)nn23)cc1 (stereo not drawn)	528	-3.3% (inactive)	2.3% (inactive)	91.9	-8.9% (inactive)	105	-0.45 (inactive)	4.5e-05 (inactive)	0.00329 (inactive)	-9.81% (inactive)	-4.7% (inactive)
CCn1cc(C(=O)NCc2ccccc2OC)c(=O)c2cc(S(=O)(=O)N(C)C)ccc21	665	-5.5% (inactive)	7.5% (inactive)	74.5	-39.5% (inactive)	113	-0.425 (inactive)	-4e-05 (inactive)	0.00524 (inactive)	13.2% (inactive)	23.7% (inactive)
O=C1OC(N2CCN(c3ccccn3)CC2)c2ccccc21 (stereo not drawn)	697	9.1% (inactive)	-14.4% (inactive)	104	34.3% (inactive)	88.3	-0.633 (inactive)	-3.6e-05 (inactive)	0.00362 (inactive)	19.9% (inactive)	12% (inactive)
CCOC(=O)n1c(SCC(=O)N(CC)CC)nc2ccccc21	522	1% (inactive)	10.7% (inactive)	102	44.9% (inactive)	93.9	-0.597 (inactive)	-4.3e-05 (inactive)	0.00594 (inactive)	0.265% (inactive)	-26.4% (inactive)
COc1ccccc1C(=O)NC(C)C(c1cccs1)N1CCN(C)CC1 (stereo not drawn)	547	-1.6% (inactive)	0.7% (inactive)	106	-38.9% (inactive)	114	-0.394 (inactive)	1.2e-06 (inactive)	0.00389 (inactive)	-13.5% (inactive)	-8.87% (inactive)
Cc1sc2nc(SCC(=O)Nc3c(C)n(C)n(-c4ccccc4)c3=O)n(C)c(=O)c2c1C	556	-8.3% (inactive)	9% (inactive)	74.8	13.4% (inactive)	118	-0.376 (inactive)	1e-05 (inactive)	0.00842 (inactive)	5.86% (inactive)	-5.09% (inactive)
CCc1ccccc1NC(=O)C(C#N)Cc1cccnc1 (stereo not drawn)	575	-1.5% (inactive)	2.2% (inactive)	100	-21.3% (inactive)	104	-0.51 (inactive)	-9e-07 (inactive)	0.00548 (inactive)	-6.51% (inactive)	19% (inactive)
Cc1ccc(CC2SC(=O)NC2=O)cc1Cl (stereo not drawn)	790	10.4% (inactive)	-3% (inactive)	97.9	0% (inactive)	119	-0.488 (inactive)	-5.4e-05 (inactive)	0.00487 (inactive)	10.2% (inactive)	12% (inactive)
CC(C)(C)c1nc(CN2CCOCC2)ccc1O	580	-17% (inactive)	21.1% (inactive)	104	-58.3% (inactive)	109	-0.401 (inactive)	-4.4e-05 (inactive)	0.0093 (inactive)	10.4% (inactive)	29.3% (inactive)
CN(C)c1ccc(C(=O)OCC(=O)NC2CCCCC2)cc1	548	-0.3% (inactive)	4.3% (inactive)	90.3	-46.5% (inactive)	110	-0.475 (inactive)	-3.6e-05 (inactive)	0.00547 (inactive)	16.6% (inactive)	10.9% (inactive)
